In PubChem BioAssay (NCATS) one finds Potency and activity change, negative = inhibition data, which are given here for 27 compounds.

The test system of test [1] is Zika virus NS2B-NS3 protease (unlinked complex). Description: Primary screen GU Rhodamine qHTS for Zika virus inhibitors: Unlinked NS2B-NS3 protease assay (AID 1347159). Further: nearly all actives have a fitted effect of over 60% in size. In short, it runs like this:
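Percent inhibition came from the 15-min rise in Rhodamine110 fluorescence (1.5 microM substrate, ~15% conversion), normalized to no-inhibitor and no-enzyme wells and Hill-fitted. Unlinked protease, 25 nM, pH 8.0 Tris buffer; compounds up to 114 microM, 15-min preincubation.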
In general terms: Quantitative high-throughput screening tests each substance at several concentrations.

Test [2] relates to Zika virus NS2B-NS3 protease (linked construct). Description: Primary screen NINDS Rhodamine qHTS for Zika virus inhibitors (AID 1347160). Further: nearly all actives have a fitted effect of over 55% in size. Summed up:
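Rhodamine110-peptide cleavage (1.5 µM substrate) by 25 nM linked NS2B-NS3 enzyme at pH 8.0 (Tris, Tween 20), after 15 min RT preincubation with compounds; 15-min fluorescence change normalized to controls and Hill-fitted.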

Records with an inconclusive call do not appear. A number with no mark means an inactive call. Active and inactive are the calls of the source. The call rests on the fitted dose curve; in most records, active means well fitted inhibition curve with a large enough effect; inconclusive means small, poorly fitted or top-dose-only effect; inactive means no such curve, though single readings can be large or run the other way.
On the % scale 0 is the no-effect control and ±100 the full control effect; potency means the concentration at half of the fitted maximal effect.

With `COC1(CC(C)C)NC(=O)C(O)(Cc2ccccc2)NC1=O` (centres undefined), the Potency entry in test [1] and in test [2] was “inactive” each time.

With `NC(=O)[C@H]1CCCCc2c1[nH]c1ccc(Cl)cc21`, the Potency result in test [1] and in test [2] was “inactive” each time.

Turning to `COc1cc2c(cc1O)C1(Cc3ccc4c(c3C1=O)OCO4)N(C)CC2` (centres undefined), the Potency result in test [1] and in test [2] was “inactive” each time.

`C[C@@H]1O[C@@H](O[C@H]2[C@H](O[C@H]3CC[C@@]4(C)C(CC[C@]5(C)C4CC=C4C6CC(C)(C)CC[C@]6(C(=O)O[C@@H]6O[C@H](CO[C@@H]7O[C@H](CO)[C@@H](O[C@@H]8O[C@@H](C)[C@H](O)[C@@H](O)[C@H]8O)[C@H](O)[C@H]7O)[C@@H](O)[C@H](O)[C@H]6O)CC[C@]45C)[C@]3(C)CO)OC[C@H](O)[C@@H]2O)[C@H](O)[C@H](O)[C@H]1O` (some centres undefined): the activity change, negative = inhibition in test [1] is 20.6% [at 19.1 µM]; in test [2], 37.8% [at 10.7 µM].

In the case of `CC1[C@@H](O)[C@@H](O)C2[C@]3(C)C(C[C@H]4OC(=O)[C@H](O)[C@]1(O)[C@@]24C)C(C)(O)C[C@H](O)[C@H]3O` (some centres undefined), the Potency result in test [1] and in test [2] was “inactive” throughout.

As for `C/C=C/C=C/C=C/C(=O)O[C@@H]1[C@@H](OC)C2=C(C(=O)N(C(C)C(=O)O)C2)[C@@]2(C)CCCC(C)(C)[C@H]12` (some centres undefined), the Potency is 7.94 µM (active) in test [1] and 11.2 µM (active) in test [2].

Take `C=CC1C(O[C@@H]2O[C@H](CO)[C@@H](O)[C@H](O)[C@H]2O)OC=C(C(=O)OC)C1Cc1nccc2c1[nH]c1ccccc12` (some centres undefined): the Potency result in test [1] and in test [2] was “inactive” throughout.

Consider `Cn1ccnc1CCOC(c1cc2nccc(C(=O)O)c2[nH]1)c1ccccc1Cl` (centres undefined), for which the Potency result in test [1] and in test [2] was “inactive” throughout.

For the compound `Cc1cc(C)c(S(=O)(=O)N(Cc2ccc(-c3cccc(S(C)(=O)=O)c3)cc2)Cc2ccc(C(F)(F)F)o2)c(C)c1`, the Potency result in test [1] and in test [2] was “inactive” throughout.

`C/C=C/C=C/C(CC(=O)O)Nc1ccc(C=O)cc1` (centres undefined): the Potency is 11.2 µM (active) in test [1] and 49.3 µM (active) in test [2].

For `O=C(CCCCc1ccc2ccccc2c1)C(F)(F)F`, the Potency result in test [1] and in test [2] was “inactive” throughout.

As for `Cc1ccc(C(=O)Nc2ccc(Oc3cc4cnn(C)c4cc3-c3cn[nH]c3)c(F)c2)c(=O)n1-c1ccc(F)cc1`, the Potency entry in test [1] and in test [2] was “inactive” throughout.

`C=CCc1ccc(O[C@@H]2O[C@H](CO[C@@H]3O[C@H](CO)[C@@H](O)[C@H](O)[C@H]3O)[C@@H](O)[C@H](O)[C@H]2O)c(O)c1`: the Potency result in test [1] and in test [2] was “inactive” in each case.

For `CCOc1ccc(C(Nc2ccccn2)c2ccc3ccc(C)nc3c2O)cc1C` (centres undefined), the Potency result in test [1] and in test [2] was “inactive” each time.

As for `C=C1[C@H]2CC[C@]3(O)[C@@](CC[C@@H]4[C@](C)(C(=O)O)CCC[C@]43C)(C2)[C@H]1OC(=O)/C(C)=C\C`, the Potency result in test [1] and in test [2] was “inactive” each time.

Take `COc1cc(COC2OC(CO)C(O)C(O)C2O)cc(OC)c1O` (centres undefined): the Potency entry in test [1] and in test [2] was “inactive” throughout.

`CC1CCC2C(C)(C)C(O)CCC2(C)C12Cc1c(O)cc3c(c1O2)C(N)=NC3` (centres undefined): the Potency result in test [1] and in test [2] was “inactive” in each case.

In the case of `CC(C)c1nc(N(C)S(C)(=O)=O)nc(-c2ccc(F)cc2)c1/C=C/[C@@H](O)C[C@@H](O)CC(=O)O`, the Potency entry in test [1] and in test [2] was “inactive” in each case.

`CCC(NC(=O)CC(NC(=O)C(CO)NC(=O)C(CC)NC(=O)c1ccc[nH]1)c1ccccc1)C(=O)O` (centres undefined): the Potency result in test [1] and in test [2] was “inactive” each time.

In the case of `C(#Cc1cccc(CN2CCOCC2)c1)CCN1CCCCC1`, the Potency result in test [1] and in test [2] was “inactive” throughout.

With `CON(C)C(=O)N1N=C(c2cc(F)ccc2F)S[C@@]1(CCCN)c1ccccc1`, the Potency result in test [1] and in test [2] was “inactive” throughout.

For `C[C@@H]1CC[C@]2(C(=O)O)CC[C@]3(C(=O)O)C(=CCC4[C@@]5(C)CC[C@H](O[C@@H]6O[C@@H](C)[C@H](O[C@@H]7O[C@H](CO)[C@@H](O)[C@H](O)[C@H]7O)[C@@H](O)[C@H]6O)C(C)(C)C5CC[C@]43C)C2[C@H]1C` (some centres undefined), the Potency entry in test [1] and in test [2] was “inactive” throughout.

For `Cc1nc2c(-c3cnc(N)nc3)nc(N3CCOCC3)nc2n1C(C)C`, the Potency result in test [1] and in test [2] was “inactive” each time.

With `C[C@@]12C[C@]3(O)O[C@H](O1)[C@]1(COC(=O)c4ccccc4)[C@H]3C[C@@]12O[C@@H]1O[C@H](COC(=O)c2ccccc2)[C@@H](O)[C@H](O)[C@H]1O`, the Potency result in test [1] and in test [2] was “inactive” each time.

With `CCOc1cc2ncc(C#N)c(Nc3ccc(OCc4ccccn4)c(Cl)c3)c2cc1NC(=O)/C=C/CN(C)C`, the Potency result in test [1] and in test [2] was “inactive” throughout.

For `COC1=CC(=O)C[C@@H](C)[C@]12Oc1cc(OC)cc(OC)c1C2=O`, the Potency result in test [1] and in test [2] was “inactive” throughout.

As for `C[C@@H]1O[C@@H](O[C@@H]2[C@@H](O)[C@H](O[C@@H]3[C@@H](O)[C@@H](O)[C@H](O[C@H]4[C@H](OC(=O)[C@]56CCC(C)(C)C[C@H]5C5=CCC7[C@@]8(C)C[C@H](O)[C@H](O[C@@H]9O[C@@H](C)[C@H](O)[C@@H](O)[C@H]9O)[C@@](C)(CO)C8CC[C@@]7(C)[C@]5(C)C[C@H]6O)O[C@H](C)[C@H](O)[C@@H]4O)O[C@H]3C)OC[C@H]2O)[C@H](O)[C@H](O)[C@H]1O` (some centres undefined), the activity change, negative = inhibition in test [1] was -9.55% [at 19.1 µM]; in test [2], 4.29% [at 10.7 µM].
